Our source for the relative cell viability values is the supplement of paper PMC7184167.

Counter-ions that a name gives are not always drawn.

This test concerns replication-induced senescent mouse newborn dermal fibroblasts (NBF). As to the kind of experiment: relative cell viability of senescent cells (fraction); higher = less killing of senescent cells. As to conditions: 1 µM; 3 days. Here is the method:
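Replication-induced senescent newborn mouse skin fibroblasts (NBFs) in 24-well plates were treated with a Selleck FDA-approved drug library at 1 µM for 3 days.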
As for `CCOC(=O)C1=C(C)NC(C)=C(C(=O)OC)C1c1cccc(Cl)c1Cl` (stereo not given) [Felodipine], the relative cell viability was 1.

The compound `Cn1c(=O)c2nc[nH]c2n(C)c1=O` [Theophylline] displayed a relative cell viability of 0.828. Take `C[C@]12C=CC(=O)C=C1CC[C@@H]1[C@@H]2[C@@H](O)C[C@@]2(C)[C@H]1CC[C@]2(O)C(=O)CO` [Prednisolone]: the relative cell viability is 1.01. The value for `CC(C)[C@H](N)C(=O)OCCOCn1cnc2c(=O)nc(N)[nH]c21` [Valaciclovir HCl] was 0.909. The value for `CC(C)(C)C(=O)OCOP(=O)(COCCn1cnc2c(N)ncnc21)OCOC(=O)C(C)(C)C` [Adefovir Dipivoxil] was 0.924; that for `COc1cc(C(=O)NS(=O)(=O)c2ccccc2C)ccc1Cc1cn(C)c2ccc(NC(=O)OC3CCCC3)cc12` [Zafirlukast] was 0.957. Under `COc1cnc(NS(=O)(=O)c2ccc(N)cc2)nc1` [Sulfameter] stands 0.763; under `Cn1cc(CNCC2CCN(c3ncc(C(=O)NO)cn3)CC2)c2ccccc21`, 0.757.

As to `CCC[S+]([O-])c1ccc2[nH]c(NC(=O)OC)nc2c1` (stereo not given) [Albendazole Oxide], the relative cell viability was 0.993. The value for `COc1cc(/C=C/C(=O)CC(=O)/C=C/c2ccc(O)c(OC)c2)ccc1O` [Curcumin] was 0.768; that for `Cc1ccc(C(=O)N(CCCN)[C@@H](c2nc3cc(Cl)ccc3c(=O)n2Cc2ccccc2)C(C)C)cc1` was 1.13. Under `Nc1ccc(S(N)(=O)=O)cc1` [Sulfanilamide] stands 0.91; under `CCCCc1nc2cc(/C=C/C(=O)NO)ccc2n1CCN(CC)CC` [Pracinostat (SB939)], 1.01. Under `COc1ccc(CC2c3cc(OC)c(OC)cc3CC[N+]2(C)CCC(=O)OCCCCCOC(=O)CC[N+]2(C)CCc3cc(OC)c(OC)cc3C2Cc2ccc(OC)c(OC)c2)cc1OC` (stereo not given) [Atracurium Besylate] stands 1.07; under `COC(=O)Nc1nc2cc([S+]([O-])c3ccccc3)ccc2[nH]1` (stereo not given) [Oxfendazole], 1.04. `CS(=O)(=O)OCCCCOS(C)(=O)=O` [Busulfan] displayed a relative cell viability of 1.03.

On to `COCC[n+]1c2c(n(Cc3cnccn3)c1C)C(=O)c1ccccc1C2=O` [YM155 (Sepantronium Bromide)], for which the relative cell viability came out at 0.187. Under `COc1cc2nc(N3CCN(C(=O)c4ccco4)CC3)nc(N)c2cc1OC` [Prazosin HCl] stands 0.927. Under `CC1(C)CCC(c2ccc(Cl)cc2)=C(CN2CCN(c3ccc(C(=O)NS(=O)(=O)c4ccc(N[C@H](CCN5CCOCC5)CSc5ccccc5)c(S(=O)(=O)C(F)(F)F)c4)cc3)CC2)C1` [Navitoclax (ABT-263)] stands 1.04.

The compound `Nc1ccn([C@H]2CC[C@@H](CO)O2)c(=O)n1` [Zalcitabine] registered a relative cell viability of 0.129. Under `COC(=O)[C@@H]1CC2=CC(=O)CC[C@]2(C)[C@@]23O[C@@H]2C[C@@]2(C)[C@@H](CC[C@@]24CCC(=O)O4)[C@H]13` [Eplerenone] stands 0.925; under `CCCC(CCC)C(=O)O` [Divalproex Sodium], 1.11. For the compound `CC(C)c1cc(-c2n[nH]c(=O)n2-c2ccc3c(ccn3C)c2)c(O)cc1O` [Ganetespib (STA-9090)], the relative cell viability was 0.0837. The value for `CCCSc1ccc2[nH]c(NC(=O)OC)nc2c1` [Albendazole] was 1.08; that for `Oc1ccc(/C=C/c2cc(O)cc(O)c2)cc1` [Resveratrol] was 1.02.

For the compound `CC(C(=O)O)c1cccc(Oc2ccccc2)c1` (stereo not given) [Fenoprofen Calcium], the relative cell viability was determined as 1.13.

Consider `CC1(C)O[C@@H]2[C@@H](CO[C@@]3(COS(N)(=O)=O)OC(C)(C)O[C@@H]23)O1` [Topiramate], for which the relative cell viability is 0.921.

Compound `CN(C)CCc1c[nH]c2ccc(C[C@H]3COC(=O)N3)cc12` [Zolmitriptan] yielded a relative cell viability of 0.999. The value for `CC(C)[C@H](O)C(=O)N[C@@H](C)C(=O)N[C@@H]1C(=O)N(C)CCc2ccccc21` was 0.981; that for `NC(=O)c1cnccn1` [Pyrazinamide] was 1.17.

On to `CCC(=O)OCC(=O)[C@@]1(OC(=O)CC)[C@@H](C)C[C@H]2[C@@H]3CCC4=CC(=O)C=C[C@]4(C)[C@@]3(F)[C@@H](O)C[C@@]21C` [Betamethasone Dipropionate], for which the relative cell viability amounted to 0.902.

Take `COc1ccccc1OCC(O)CN1CCN(CC(=O)Nc2c(C)cccc2C)CC1` (stereo not given) [Ranolazine 2HCl]: the relative cell viability was 0.773.

For the compound `CCOC(=O)c1ccc(C#Cc2ccc3c(c2)C(C)(C)CCS3)nc1` [Tazarotene], the relative cell viability worked out at 1.23. For `CO[C@H]1C[C@@H]2CC[C@@H](C)[C@@](O)(O2)C(=O)C(=O)N2CCCC[C@H]2C(=O)O[C@H]([C@H](C)C[C@@H]2CC[C@@H](OCCO)[C@H](OC)C2)CC(=O)[C@H](C)/C=C(\C)[C@@H](O)[C@@H](OC)C(=O)[C@H](C)C[C@H](C)/C=C/C=C/C=C/1C` [Everolimus (RAD001)], the relative cell viability was found to be 0.765. The value for `CCc1c2c(nc3ccc(OC(=O)N4CCC(N5CCCCC5)CC4)cc13)-c1cc3c(c(=O)n1C2)COC(=O)[C@]3(O)CC` [Irinotecan] was 0.893; that for `Cn1cnc([N+](=O)[O-])c1Sc1ncnc2[nH]cnc12` [Azathioprine] was 0.986; that for `C#C[C@]1(O)CC[C@H]2[C@@H]3CCC4=CC(=O)CC[C@@H]4[C@H]3CC[C@@]21CC` [Levonorgestrel] was 0.996. The value for `C#Cc1cccc(Nc2ncnc3cc(OC)c(OCCCCCCC(=O)NO)cc23)c1` was 1.02. The value for `O=C(O)C[C@H](O)C[C@H](O)/C=C/c1c(C2CC2)nc2ccccc2c1-c1ccc(F)cc1` [Pitavastatin Calcium] was 1.08. `Nc1nc(=O)n([C@@H]2CS[C@H](CO)O2)cc1F` [Emtricitabine] had a relative cell viability of 1.04.
